Results reported in PubChem BioAssay (NCATS).
Results filed as inconclusive are left out. The source made the active and inactive calls. Calls follow the shape of the dose curve; as a rule, active = well fitted curve in the direction sought with a large enough effect; inconclusive = small, poorly fitted or top-dose-only effect, or another doubt; inactive = no such curve, though single readings can be large; an effect the other way counts as inactive or inconclusive.

How the values were obtained:
[1] = qHTS of pediatric cancer cell lines to identify multiple opportunities for drug repurposing: Primary screen for DAOY cells (AID 1347090); also: nearly all actives have a fitted effect of over 55% in size
Outline: (§1)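 Viability measured as metabolically active cells via CellTiter-Glo luminescence following 48 hours of compound exposure, 11-point dilutions in confirmatory testing. 500-1,000 cells/well plated 5 hours before dosing; controls were DMSO and 2.3 µM bortezomib.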

[2] = qHTS of pediatric cancer cell lines to identify multiple opportunities for drug repurposing: Primary screen for A673 cells (AID 1347092); also: nearly all actives have a fitted effect of over 45% in size
Outline: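 Titration-based qHTS on A673 cells: MIPE compounds spanned 11 points (0.78 nM to 46 µM final), NPC compounds 8 points (0.59 nM to 46 µM final). Viability after 48 h was measured by ATP luminescence.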

[3] = qHTS of pediatric cancer cell lines to identify multiple opportunities for drug repurposing: Primary screen for SK-N-MC cells (AID 1347093)
Outline: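 Metabolically active cells were quantified by ATP-dependent luminescence (CellTiter-Glo, 15 min at room temperature) following 48 h treatment. Cells had been plated at 500-1,000 per well and settled for 5 h beforehand.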

[4] = qHTS of pediatric cancer cell lines to identify multiple opportunities for drug repurposing: Primary screen for BT-37 cells (AID 1347094)
Outline: (§2)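 Readout: CellTiter-Glo luminescence, 48 h treatment. Controls DMSO (neutral) and bortezomib 2.3 µM final (positive). Potency and efficacy taken from primary-screen concentration-response curves.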

[5] = qHTS of pediatric cancer cell lines to identify multiple opportunities for drug repurposing: Primary screen for NB-EBc1 cells (AID 1347095)
Outline: as §2

[6] = qHTS of pediatric cancer cell lines to identify multiple opportunities for drug repurposing: Primary screen for SK-N-SH cells (AID 1347098); also: nearly all actives have a fitted effect of over 65% in size
Outline: (§3)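 Cells (500-1,000/well) rested 5 h, then received compounds for 48 h; metabolically active cells were measured by CellTiter-Glo luminescence. Final concentrations spanned up to 46 µM (MIPE, 11-point) or 0.59 nM-46 µM (NPC, 8-point) in primary screens, 11-point in follow-ups.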

[7] = qHTS of pediatric cancer cell lines to identify multiple opportunities for drug repurposing: Primary screen for NB1643 cells (AID 1347099); also: nearly all actives have a fitted effect of over 50% in size
Outline: as §2

[8] = qHTS of pediatric cancer cell lines to identify multiple opportunities for drug repurposing: Primary screen for LAN-5 cells (AID 1347100)
Outline: (§4)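 Viability after 48 h compound treatment at 37C, 500-1,000 cells/well, read as ATP luminescence with CellTiter-Glo. Primary screens used 11-point (MIPE, 0.78 nM-46 µM) or 8-point (NPC, 0.59 nM-46 µM) final concentrations; follow-up screens used 11-point dilutions.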

[9] = qHTS of pediatric cancer cell lines to identify multiple opportunities for drug repurposing: Primary screen for OHS-50 cells (AID 1347103); also: nearly all actives have a fitted effect of over 40% in size
Outline: as §3

[10] = qHTS of pediatric cancer cell lines to identify multiple opportunities for drug repurposing: Primary screen for MG 63 (6-TG R) cells (AID 1347105); also: nearly all actives have a fitted effect of over 50% in size
Outline: as §2

[11] = qHTS of pediatric cancer cell lines to identify multiple opportunities for drug repurposing: Primary screen for U-2 OS cells (AID 1347096); also: nearly all actives have a fitted effect of over 50% in size
Outline: as §4

[12] = qHTS of pediatric cancer cell lines to identify multiple opportunities for drug repurposing: Primary screen for Saos-2 cells (AID 1347097); also: nearly all actives have a fitted effect of over 40% in size
Outline: as §2

[13] = qHTS of pediatric cancer cell lines to identify multiple opportunities for drug repurposing: Primary screen for Rh18 cells (AID 1347102); also: nearly all actives have a fitted effect of over 65% in size
Outline: as §4

[14] = qHTS of pediatric cancer cell lines to identify multiple opportunities for drug repurposing: Primary screen for control Hh wild type fibroblast cells (AID 1347106); also: nearly all actives have a fitted effect of over 55% in size
Outline: as §4

[15] = qHTS of pediatric cancer cell lines to identify multiple opportunities for drug repurposing: Primary screen for SJ-GBM2 cells (AID 1347091)
Outline: as §1

[16] = qHTS of pediatric cancer cell lines to identify multiple opportunities for drug repurposing: Primary screen for BT-12 cells (AID 1347101); also: nearly all actives have a fitted effect of over 25% in size
Outline: as §3

[17] = qHTS of pediatric cancer cell lines to identify multiple opportunities for drug repurposing: Primary screen for RD cells (AID 1347104); also: nearly all actives have a fitted effect of over 55% in size
Outline: as §2
Potency is read from the fitted curve at half-maximal effect.

SMILES | Potency [1] | Potency [2] | Potency [3] | Potency [4] | Potency [5] | Potency [6] | Potency [7] | Potency [8] | Potency [9] | Potency [10] | Potency [11] | Potency [12] | Potency [13] | Potency [14] | Potency [15] | Potency [16] | Potency [17]
Cn1c2ccccc2c2c3c(c4c5ccccc5n(CCC#N)c4c21)CNC3=O | 5.9 µM (active) | 0.935 µM (active) | 0.148 µM (active) | 7.69 µM (active) | 0.418 µM (active) | 5.41 µM (active) | 1.87 µM (active) | 5.9 µM (active) | 5.44 µM (active) | 14.8 µM (active) | – | – | – | – | – | – | –
COC(=O)C1=C(C)NC(C)=C(C(=O)OCCN2CCN(C(c3ccccc3)c3ccccc3)CC2)C1c1cccc([N+](=O)[O-])c1 (configuration not stated) | – | – | 6.68 µM (active) | – | – | – | 16.8 µM (active) | – | 15.5 µM (active) | inactive | inactive | 13.3 µM (active) | 16.8 µM (active) | inactive | – | – | –
COc1cc2nccc(Oc3ccc(NC(=O)C4(C(=O)Nc5ccc(F)cc5)CC4)cc3)c2cc1OC | 14.8 µM (active) | – | 1.66 µM (active) | 1.72 µM (active) | 0.743 µM (active) | 3.41 µM (active) | 9.35 µM (active) | – | 27.3 µM (active) | – | – | 18.7 µM (active) | 10.5 µM (active) | – | 0.0235 µM (active) | 15.3 µM (active) | 16.6 µM (active)
Cc1cc(Nc2cc(CN3CCOCC3)c3nc(C)c(Cc4ccc(Cl)cc4F)n3n2)n[nH]1 | 23.5 µM (active) | 5.9 µM (active) | – | – | 4.18 µM (active) | 6.81 µM (active) | – | 0.469 µM (active) | 27.3 µM (active) | 14.8 µM (active) | inactive | 5.9 µM (active) | 13.2 µM (active) | – | 23.5 µM (active) | – | 20.9 µM (active)
Cn1cc(-c2ccncc2)c(-c2ccc(OCc3ccc4ccccc4n3)cc2)n1 | 4.69 µM (active) | 3.72 µM (active) | 9.35 µM (active) | – | – | inactive | – | – | 3.06 µM (active) | inactive | inactive | 11.8 µM (active) | inactive | inactive | – | – | –
Cc1cccc(C=NNc2cc(N3CCOCC3)nc(OCCc3ccccn3)n2)c1 | – | 7.43 µM (active) | – | – | 1.32 µM (active) | 24.1 µM (active) | 16.6 µM (active) | – | 24.3 µM (active) | inactive | – | – | – | – | 1.32 µM (active) | – | –
CN(C1CCc2c(c3ccccc3n2CC(=O)O)C1)S(=O)(=O)c1ccc(F)cc1 (configuration not stated) | 5.9 µM (active) | 0.935 µM (active) | – | – | – | – | 1.32 µM (active) | 5.26 µM (active) | – | – | inactive | inactive | – | inactive | – | – | 4.18 µM (active)
COc1cccc(-c2ccc(NC(=O)C3=C(C(=O)O)CCC3)c(F)c2)c1 | – | 5.9 µM (active) | 1.32 µM (active) | 19.3 µM (active) | 3.72 µM (active) | 24.1 µM (active) | 5.26 µM (active) | 13.2 µM (active) | – | – | inactive | 13.2 µM (active) | inactive | inactive | 11.8 µM (active) | 19.3 µM (active) | –
COc1cc(-c2nn(C3CCC(N4CCN(C(C)=O)CC4)CC3)c3ncnc(N)c23)ccc1NC(=O)c1cc2ccccc2n1C (configuration not stated) | – | 0.235 µM (active) | 0.743 µM (active) | – | – | 3.41 µM (active) | – | – | 2.17 µM (active) | – | – | 0.526 µM (active) | – | – | 1.87 µM (active) | – | 0.662 µM (active)
COc1cc2c(Oc3ccc4[nH]c(C)cc4c3F)ncnc2cc1OCCCN1CCCC1 | 18.7 µM (active) | 18.7 µM (active) | – | 24.3 µM (active) | 4.18 µM (active) | 7.64 µM (active) | – | 20.9 µM (active) | 30.6 µM (active) | 23.5 µM (active) | inactive | – | 18.7 µM (active) | 26.4 µM (active) | 6.62 µM (active) | 24.3 µM (active) | 26.4 µM (active)
COc1cc2c(cc1-c1c(C)noc1C)ncc1[nH]c(=O)n([C@H](C)c3ccccn3)c12 | 18.7 µM (active) | – | – | 17.2 µM (active) | 16.6 µM (active) | 21.5 µM (active) | 11.8 µM (active) | 5.9 µM (active) | 0.485 µM (active) | 1.87 µM (active) | 18.7 µM (active) | – | 5.9 µM (active) | 16.6 µM (active) | 16.6 µM (active) | 19.3 µM (active) | 4.69 µM (active)
COc1cc(OC2CCN(C)CC2)ccc1Nc1ncc2c(n1)n(C1CCCC1)c(=O)n2C | 23.5 µM (active) | 14.8 µM (active) | 3.32 µM (active) | – | 8.33 µM (active) | 12.1 µM (active) | 10.5 µM (active) | 13.2 µM (active) | 19.3 µM (active) | 23.5 µM (active) | 23.5 µM (active) | – | 20.9 µM (active) | – | – | – | 18.7 µM (active)
NC(=O)c1c(OCc2c(F)cc(Br)cc2F)nsc1NC(=O)NCCCCN1CCCC1 | 23.5 µM (active) | 18.7 µM (active) | – | 24.3 µM (active) | 2.64 µM (active) | – | inactive | – | 24.3 µM (active) | 5.9 µM (active) | inactive | inactive | – | – | – | 27.3 µM (active) | –
COc1cc2ncn(-c3cc(OCc4ccccc4C(F)(F)F)c(C(N)=O)s3)c2cc1OC | 0.372 µM (active) | – | 0.469 µM (active) | 19.3 µM (active) | 4.69 µM (active) | 24.1 µM (active) | – | – | 1.22 µM (active) | 7.43 µM (active) | 23.5 µM (active) | 10.5 µM (active) | – | 18.7 µM (active) | 0.662 µM (active) | 21.7 µM (active) | 1.66 µM (active)
Cc1ccc(C(N)=O)cc1Nc1nccc(-c2cn(C(C)C)c3cnccc23)n1 | 11.8 µM (active) | – | 5.9 µM (active) | 9.68 µM (active) | 4.18 µM (active) | – | inactive | – | 9.68 µM (active) | – | inactive | 4.69 µM (active) | inactive | inactive | 7.43 µM (active) | 6.85 µM (active) | 16.6 µM (active)
O=C(CCCCCCC(=O)Nc1ccc([C@H]2O[C@@H](CSc3nc(-c4ccccc4)c(-c4ccccc4)o3)C[C@@H](c3ccc(CO)cc3)O2)cc1)NO | 11.8 µM (active) | 4.69 µM (active) | 8.33 µM (active) | 15.3 µM (active) | 8.33 µM (active) | 27.1 µM (active) | 7.43 µM (active) | 8.33 µM (active) | 15.3 µM (active) | 14.8 µM (active) | inactive | inactive | 10.5 µM (active) | – | – | 21.7 µM (active) | 16.6 µM (active)
O=C(O)c1ccc2cc(-c3ccc(O)c(C45CC6CC(CC(C6)C4)C5)c3)ccc2c1 | 0.469 µM (active) | 2.35 µM (active) | 0.372 µM (active) | 0.863 µM (active) | 0.209 µM (active) | 24.1 µM (active) | 0.372 µM (active) | 0.59 µM (active) | 0.243 µM (active) | 0.296 µM (active) | inactive | 0.296 µM (active) | – | inactive | – | – | 5.26 µM (active)
CC(C)=CCCC(C)=CCCC(C)=CCSc1ccccc1C(=O)O | – | 5.9 µM (active) | – | 7.69 µM (active) | 5.9 µM (active) | – | inactive | – | 1.53 µM (active) | 3.72 µM (active) | – | 3.72 µM (active) | 11.8 µM (active) | 8.33 µM (active) | 0.833 µM (active) | – | –
